Consider eight compounds from PubChem BioAssay.

For assay [1], the system named is XIP peptide (Xip251-270) binding. As to the kind of experiment: small-molecule binders of XIP peptide, primary screen, biochemical, small-molecule microarray, fluorescence 635/667 nm, 0.1 µg/mL protein (AID 1182). As to conditions: fluorescent protein binding, 635 nm, higher = more signal, called active from +8 up or from −8 down.
The next assay has as its system XIP peptide (Xip251-270). As to the kind of experiment: small-molecule binders of XIP peptide, primary screen, biochemical, small-molecule microarray, fluorescence 635/667 nm, 0.5 µg/mL protein (AID 1183). As to conditions: small-molecule microarray binding, fluorescence 635 nm; higher = more signal.
Assay [2] in a line: Plasmodium falciparum growth inhibition, primary screen, strain 3D7, DAPI fluorescence, 100 nL (AID 1184).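 Further: parasites grown inside human red blood cells in medium with human serum.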 Conditions: P. falciparum 3D7 growth, 3 d, higher = more signal.
Assay [3] addresses Homeobox protein Hox-A13 (Mus musculus) (UniProt Q62424). As to the kind of experiment: inhibitors of HoxA13-DNA binding, primary screen, biochemical, fluorescence polarization, labeled oligonucleotide (AID 1185). Conditions: 15 min, higher = more signal, called active from +8 up or from −8 down.

Activity calls are given as the source filed them.

Chain of Homeobox protein Hox-A13 (Mus musculus) (Q62424 whole entry, looked up): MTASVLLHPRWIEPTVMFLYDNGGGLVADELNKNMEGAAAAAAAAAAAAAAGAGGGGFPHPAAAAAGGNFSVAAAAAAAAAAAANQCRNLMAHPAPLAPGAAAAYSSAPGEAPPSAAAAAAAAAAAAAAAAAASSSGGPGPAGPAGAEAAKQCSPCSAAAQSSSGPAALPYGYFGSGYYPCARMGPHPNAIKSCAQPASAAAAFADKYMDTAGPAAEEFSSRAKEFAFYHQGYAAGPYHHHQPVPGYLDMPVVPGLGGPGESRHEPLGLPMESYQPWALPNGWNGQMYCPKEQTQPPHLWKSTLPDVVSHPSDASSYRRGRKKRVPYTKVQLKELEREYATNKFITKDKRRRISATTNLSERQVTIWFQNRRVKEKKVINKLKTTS

In the case of `CCCNC(=O)OC[C@H]1O[C@H](CCON=C[C@@H](C)[C@H](OCc2ccccc2)C(C)C)C=C[C@@H]1Oc1ccc(OC)cc1`, the composite z-score in assay [1] was 0.196 (inactive); with XIP peptide (Xip251-270) it was -0.267. The z-score was -0.591 in assay [2] and -3.32 (inactive) in assay [3].
As to `CC(C)=NOC[C@@H](O)[C@H]1O[C@@H]2OC(C)(C)O[C@@H]2[C@H]1O`, the composite z-score was 0.524 (inactive) in assay [1] and -0.122 with XIP peptide (Xip251-270). The z-score in assay [2] was 0.292; in assay [3], 0.483 (inactive).
The corresponding values for `CC(=O)OC[C@H]1O[C@H](CC=NOCC[C@@H]2C=C[C@H](OC(C)=O)[C@@H](COC(C)=O)O2)C=C[C@@H]1OC(C)=O` are -0.0772 (inactive), 0.677, 0.256 and -0.963 (inactive).
As to `COC(=O)[C@H](CCSC)NC(=O)CC=C[C@@H](C)CO`, the composite z-score in assay [1] was -0.0999 (inactive); in the assay on XIP peptide (Xip251-270), 0.334. Besides, the z-score was -0.979 in assay [2] and -0.265 (inactive) in assay [3].
Regarding `CON=C(C)CCC(=O)OC[C@H]1O[C@H](C#Cc2ccccc2)C=C[C@@H]1Oc1ccc(C)cc1`, the composite z-score in assay [1] was 0.177 (inactive); with XIP peptide (Xip251-270) it was 0.627. Further, the z-score was -0.306 in assay [2] and -4.45 (inactive) in assay [3].
For the compound `COC(=O)C1=C(C)N(Cc2ccccc2)C2=C3C(=O)OCC[C@@H]3[C@@](O)(C(=O)OC)C(=O)N2[C@@H]1c1ccccc1`, the composite z-score was 0.75 (inactive) in assay [1] and -0.189 in the assay on XIP peptide (Xip251-270). Further, the figures for the z-score in assay [2] and in assay [3] were 0.964 and -0.987 (inactive), respectively.
For `CCN1C(=O)[C@H]2[C@H]3[C@H](O)[C@H](O)CC(=NOCC(C)C)[C@H]3CC[C@H]2C1=O`, in that order: -0.583 (inactive), -0.122, 1.82 and 0.204 (inactive).
As for `CCCNC(=O)OC[C@H]1O[C@H](CCON=C2c3cc(OC)ccc3O[C@H](c3cccc(OC)c3)[C@H]2O)C=C[C@@H]1Oc1ccc(OC)cc1`, the values for the composite z-score (in assay [1]; in the assay with XIP peptide (Xip251-270)) were 0.328 (inactive) and 0.693, respectively. In addition, the z-score was 0.365 in assay [2] and -1.94 (inactive) in assay [3].
